Source: PubChem BioAssay (NCATS)
Results filed as inconclusive are left out. Where a call stands in place of a potency, no number is given. Active and inactive are the calls of the source. The call rests on the fitted dose curve; in most records, active means well fitted inhibition curve with a large enough effect; inconclusive means small, poorly fitted or top-dose-only effect; inactive means flat fitted curve, though single readings scatter.

These molecules were tested against Voltage-gated inwardly rectifying potassium channel KCNH2 (Homo sapiens) (UniProt Q12809) (assay: qHTS Assay for Small Molecule Inhibitors of the Human hERG Channel Activity (AID 588834;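 further: lower thallium flux fluorescence means stronger hERG block; nearly all actives have a fitted effect of over 50% in size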; further: potency means the concentration at half of the fitted maximal effect)). Settings: U2OS BacMam hERG, FluxOR thallium flux fluorescence; series mostly up to 46.1 µM.
Voltage-gated inwardly rectifying potassium channel KCNH2 (Homo sapiens), sequence (Q12809 whole entry, looked up): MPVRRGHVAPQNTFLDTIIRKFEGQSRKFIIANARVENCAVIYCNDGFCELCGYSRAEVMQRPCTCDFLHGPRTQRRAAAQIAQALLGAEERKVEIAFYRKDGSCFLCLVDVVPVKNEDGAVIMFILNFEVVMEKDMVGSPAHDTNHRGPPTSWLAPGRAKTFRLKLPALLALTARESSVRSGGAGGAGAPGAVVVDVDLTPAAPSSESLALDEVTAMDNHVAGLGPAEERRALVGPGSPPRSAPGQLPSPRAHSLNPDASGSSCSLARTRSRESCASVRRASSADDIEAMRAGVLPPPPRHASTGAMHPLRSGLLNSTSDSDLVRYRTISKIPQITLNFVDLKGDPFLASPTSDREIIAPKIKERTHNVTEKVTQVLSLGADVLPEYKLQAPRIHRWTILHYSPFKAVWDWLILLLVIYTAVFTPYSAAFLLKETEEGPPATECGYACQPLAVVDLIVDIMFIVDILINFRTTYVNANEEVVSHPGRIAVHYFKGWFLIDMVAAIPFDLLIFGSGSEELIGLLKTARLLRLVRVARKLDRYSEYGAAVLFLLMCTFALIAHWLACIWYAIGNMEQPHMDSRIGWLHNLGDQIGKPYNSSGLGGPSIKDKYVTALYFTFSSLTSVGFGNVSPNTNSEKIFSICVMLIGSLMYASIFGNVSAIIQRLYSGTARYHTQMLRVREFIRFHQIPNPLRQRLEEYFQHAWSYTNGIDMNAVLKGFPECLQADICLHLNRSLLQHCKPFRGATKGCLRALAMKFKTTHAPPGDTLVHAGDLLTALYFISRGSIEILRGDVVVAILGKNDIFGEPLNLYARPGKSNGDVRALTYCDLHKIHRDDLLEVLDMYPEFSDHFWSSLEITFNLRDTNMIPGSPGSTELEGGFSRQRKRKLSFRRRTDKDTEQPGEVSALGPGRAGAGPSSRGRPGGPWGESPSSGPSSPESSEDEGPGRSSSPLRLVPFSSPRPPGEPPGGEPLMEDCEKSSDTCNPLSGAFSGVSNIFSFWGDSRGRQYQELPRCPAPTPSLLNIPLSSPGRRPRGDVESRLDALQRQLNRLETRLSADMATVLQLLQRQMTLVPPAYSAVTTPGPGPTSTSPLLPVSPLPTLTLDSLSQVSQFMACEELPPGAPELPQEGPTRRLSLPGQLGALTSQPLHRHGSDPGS
Procedure, shortened: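 Thallium serves as surrogate for K+ influx through BacMam-delivered hERG in U2OS cells. Compounds are added for about 10 minutes after dye loading; stimulation buffer then starts flux, monitored kinetically on FDSS.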

SMILES	Potency
CCCC(C)C1(CC)C(=O)NC(=O)NC1=O (stereo not given)	inactive
COc1ccc2c3c1O[C@H]1[C@@H](O)C=C[C@H]4[C@@H](C2)NCC[C@@]341	inactive
Cc1ccccc1-n1c(CF)nc2ccc(N)cc2c1=O	inactive
NCC[C@H](O)C(=O)N[C@@H]1C[C@H](N)[C@@H](O[C@H]2O[C@H](CN)[C@@H](O)[C@H](O)[C@H]2N)[C@H](O[C@@H]2O[C@H](CO)[C@@H](O)[C@H]2O)[C@H]1O	inactive
Cc1cccc(C(C)c2cnc[nH]2)c1C (stereo not given)	inactive
[H+].[H+].[Hg+2].[O-]B([O-])[O-].[c-]1ccccc1	10 µM (active)
CCN(CC)C(=O)/C(Cl)=C(\C)OP(=O)(OC)OC	inactive
CC(=O)OO	inactive
C=CCN1CC[C@]23c4c5ccc(O)c4O[C@H]2[C@@H](O)C=C[C@H]3[C@H]1C5	inactive
CC(=O)O[C@H]1C[C@H](O[C@H]2[C@@H](O)C[C@H](O[C@H]3[C@@H](O)C[C@H](O[C@H]4CC[C@@]5(C)[C@H](CC[C@@H]6[C@@H]5C[C@@H](O)[C@]5(C)[C@@H](C7=CC(=O)OC7)CC[C@]65O)C4)O[C@@H]3C)O[C@@H]2C)O[C@H](C)[C@H]1O[C@@H]1O[C@H](CO)[C@@H](O)[C@H](O)[C@H]1O	inactive
Cc1ccccc1-n1c(C)nc2ccccc2c1=O	inactive
CCN(CC)c1ncnc2c1ncn2[C@@H]1O[C@H](COP(=O)(O)OP(=O)(O)C(Br)(Br)P(=O)(O)O)[C@@H](O)[C@H]1O	inactive
NCC(O)c1cccc(O)c1 (stereo not given)	inactive
CN(C)[C@@H]1C(=O)C(C(N)=O)=C(O)[C@@]2(O)C(=O)C3=C(O)c4c(O)ccc(Cl)c4[C@@](C)(O)[C@H]3C[C@@H]12	inactive
COC(COC(N)=O)C1=C(N2CC2)C(=O)C(C)=C(N2CC2)C1=O (stereo not given)	inactive
C[C@@H]([C@H](O)c1ccccc1)N(C)C	inactive
CCC1(c2ccccc2)C(=O)NC(=O)N(C)C1=O (stereo not given)	inactive
CN(C)[C@H](Cc1ccccc1)c1ccccc1	inactive
Cc1cc(C)cc(C(=O)OC2C[C@H]3CC[C@@H](C2)N3C)c1 (stereo not given in full)	3.98 µM (active)

SMILES	Potency
COc1cc2c(cc1OC)[C@@]13CCN4CC5=CCO[C@H]6CC(=O)N2[C@H]1[C@H]6[C@H]5C[C@H]43	inactive
OC[C@@H](O)[C@H]1O[C@@H]2O[C@@H](C(Cl)(Cl)Cl)O[C@@H]2[C@H]1O	inactive
CCC(=O)O[C@]1(c2ccccc2)CCN(C)C[C@H]1C	inactive
CC(=O)[C@H]1CC[C@H]2[C@@H]3CC[C@@H]4C[C@H](O)CC[C@]4(C)[C@H]3CC[C@]12C	inactive
C=CCC1(C(C)CCC)C(=O)N=C(S)NC1=O (stereo not given)	inactive
CO[C@H]1[C@@H](O)C[C@H](O[C@H]2[C@@H](O)C[C@H](O[C@H]3[C@@H](O)C[C@H](O[C@H]4CC[C@@]5(C)[C@H](CC[C@@H]6[C@@H]5C[C@@H](O)[C@]5(C)[C@@H](C7=CC(=O)OC7)CC[C@]65O)C4)O[C@@H]3C)O[C@@H]2C)O[C@@H]1C	inactive
CC(=O)O[C@H]1CC[C@@]2(C)C(=CC[C@@H]3[C@@H]2CC[C@]2(C)C(=O)CC[C@@H]32)C1	inactive
CCCN1CCCC2Cc3[nH]ncc3CC21 (stereo not given)	inactive
CCN(CC)CCO[C@H]1CC[C@@]2(C)C(=CC[C@@H]3[C@@H]2CC[C@]2(C)C(=O)CC[C@@H]32)C1	inactive
C#CC(C)(O)CC (stereo not given)	inactive
N#CC(C#N)=Cc1cc(O)c(O)c(O)c1	inactive
Oc1ccc2c3c1O[C@H]1[C@@H](O)CC[C@@]4(O)[C@@H](C2)N(CC2CCC2)CC[C@]314	inactive
COc1ccc(OC)c([C@@H](O)[C@H](C)N)c1	inactive
CCNC1(c2cccs2)CCCCC1=O (stereo not given)	inactive
[2H]C([2H])([2H])[C@H](N)Cc1ccccc1	inactive
CC(C)CCC(=O)O[C@H]1CC[C@H]2[C@@H]3CCC4=CC(=O)CC[C@]4(C)[C@H]3CC[C@]12C	25.1 µM (active)
CCOc1ccc2c3c1O[C@H]1[C@@H](O)C=C[C@H]4[C@@H](C2)N(C)CC[C@@]341	inactive
CCCCNCC(O)c1ccc(O)cc1 (stereo not given)	inactive
S=C(S)N1CCNCC1	inactive

Each molecule was assayed against Luciferin 4-monooxygenase (Photinus pyralis) (UniProt P08659) (assay: Biochemical firefly luciferase enzyme assay for NPC (AID 624030;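 further: purified P. pyralis luciferase at 10 nM with luciferin and ATP substrate; nearly all actives have a fitted effect of over 70% in size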)). Settings: purified P. pyralis luciferase, luminescence, 5 min; series mostly up to 58.6 µM.
Luciferin 4-monooxygenase (Photinus pyralis), sequence (P08659 whole entry, looked up): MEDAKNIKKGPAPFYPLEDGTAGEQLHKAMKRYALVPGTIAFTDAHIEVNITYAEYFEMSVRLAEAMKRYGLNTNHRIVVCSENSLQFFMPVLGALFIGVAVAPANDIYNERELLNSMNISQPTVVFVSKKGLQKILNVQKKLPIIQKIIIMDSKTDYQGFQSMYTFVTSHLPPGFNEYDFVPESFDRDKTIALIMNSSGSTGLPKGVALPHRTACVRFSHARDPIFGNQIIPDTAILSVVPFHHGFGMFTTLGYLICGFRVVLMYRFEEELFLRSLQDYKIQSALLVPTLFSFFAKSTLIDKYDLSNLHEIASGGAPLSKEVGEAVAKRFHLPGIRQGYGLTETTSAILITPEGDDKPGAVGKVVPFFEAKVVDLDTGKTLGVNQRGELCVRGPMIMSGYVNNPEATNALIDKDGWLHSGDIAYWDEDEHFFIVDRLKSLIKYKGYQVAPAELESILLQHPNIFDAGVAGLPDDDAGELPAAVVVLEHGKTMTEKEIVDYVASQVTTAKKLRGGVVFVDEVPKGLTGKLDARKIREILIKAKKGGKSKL
Procedure, shortened: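 Purified P. pyralis luciferase at 10 nM in 50 mM Tris Acetate (final), luminescence read within 5 minutes of enzyme addition to compounds. Activity normalised to PTC124 versus DMSO; concentration-response curves classed by r2, magnitude and activity.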

SMILES	Potency
CCCC(C)C1(CC)C(=O)NC(=O)NC1=O (stereo not given)	inactive
CCN(CC)C(=O)/C(Cl)=C(\C)OP(=O)(OC)OC	inactive
CC(=O)OO	inactive
C=CCN1CC[C@]23c4c5ccc(O)c4O[C@H]2[C@@H](O)C=C[C@H]3[C@H]1C5	inactive
Cc1ccccc1-n1c(C)nc2ccccc2c1=O	inactive
NCC(O)c1cccc(O)c1 (stereo not given)	inactive
CCC1(c2ccccc2)C(=O)NC(=O)N(C)C1=O (stereo not given)	inactive
C=CCC1(C(C)CCC)C(=O)N=C(S)NC1=O (stereo not given)	inactive
C#CC(C)(O)CC (stereo not given)	inactive
CCOc1ccc2c3c1O[C@H]1[C@@H](O)C=C[C@H]4[C@@H](C2)N(C)CC[C@@]341	inactive
CCCCNCC(O)c1ccc(O)cc1 (stereo not given)	inactive
S=C(S)N1CCNCC1	inactive
